# Experimental data reported in PubChem BioAssay (NCATS).
# Unmarked numbers belong to inactive results. Results filed as inconclusive are left out. Entries that show only a call come without a potency. Active and inactive are the calls of the source. Unless noted, the call rests on the fitted dose curve; in most records, active means well fitted curve in the direction sought with a large enough effect; inconclusive means small, poorly fitted or top-dose-only effect, or another doubt; inactive means no such curve, though single readings can be large; an effect the other way counts as inactive or inconclusive.
# Legend:
# [1] = qHTS for differential inhibitors of proliferation of Plasmodium falciparum line GB4 (AID 1816); details: Potency: Plasmodium falciparum GB4 proliferation inhibition;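 further: parasite growth measured after 72 h incubation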; further: potency means the concentration at half of the fitted maximal effect
# [2] = qHTS for differential inhibitors of proliferation of Plasmodium falciparum line 3D7 (AID 1876); further: potency means the concentration at half of the fitted maximal effect;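 on activity, negative = inhibition: parasite growth measured after three days of culture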
# [3] = qHTS for differential inhibitors of proliferation of Plasmodium falciparum line D10 (AID 1877);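 further: parasites grown with compound for 72 h before DNA staining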; further: potency means the concentration at half of the fitted maximal effect
# [4] = qHTS for differential inhibitors of proliferation of Plasmodium falciparum line Dd2 (AID 1882); details: Potency: Plasmodium falciparum Dd2 proliferation inhibition; further: nearly all actives have a fitted effect of over 65% in size; further: potency means the concentration at half of the fitted maximal effect
# Procedure, shortened: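 SYBR Green I DNA fluorescence read-out, ex 485/em 535 nm. Signals were normalized to 0.29 uM artemisinin and DMSO wells, then corrected using vehicle-only plates flanking each stack. Parasite growth ran 72 h in erythrocytes before lysis.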
# [5] = qHTS for differential inhibitors of proliferation of Plasmodium falciparum line W2 (AID 1883); details: Potency: Plasmodium falciparum W2 proliferation inhibition;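 further: parasites grown with compound for 72 h before lysis and staining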; further: potency means the concentration at half of the fitted maximal effect
# [6] = qHTS for differential inhibitors of proliferation of Plasmodium falciparum line HB3 (AID 1886); details: Potency: Plasmodium falciparum HB3 proliferation inhibition;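 further: parasites grown with compound for 72 h before SYBR Green readout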; further: potency means the concentration at half of the fitted maximal effect
# [7] = qHTS Assay for Modulators of Human Peripheral Myelin Protein 22 (PMP22) Expression/Activity (AID 1967; active means well fitted curve in the direction sought with a large enough effect in the signal ratio; the % refers to the signal ratio)
# Procedure, shortened: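 Luminescence ratio of Pmp22 promoter-driven green luciferase to EF-alpha-driven red luciferase, in engineered mouse MSC80 Schwann cells, served as read-out. Compounds were incubated 24h; untreated cells defined 0% Activity; curves were classified by r2, magnitude and activity.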
# [8] = target: RecQ-like DNA helicase BLM (Homo sapiens) (UniProt P54132); experiment: qHTS Validation Assay for Inhibitors of Bloom's syndrome helicase (BLM) (AID 2364)
# RecQ-like DNA helicase BLM (Homo sapiens), sequence (P54132 whole entry, looked up): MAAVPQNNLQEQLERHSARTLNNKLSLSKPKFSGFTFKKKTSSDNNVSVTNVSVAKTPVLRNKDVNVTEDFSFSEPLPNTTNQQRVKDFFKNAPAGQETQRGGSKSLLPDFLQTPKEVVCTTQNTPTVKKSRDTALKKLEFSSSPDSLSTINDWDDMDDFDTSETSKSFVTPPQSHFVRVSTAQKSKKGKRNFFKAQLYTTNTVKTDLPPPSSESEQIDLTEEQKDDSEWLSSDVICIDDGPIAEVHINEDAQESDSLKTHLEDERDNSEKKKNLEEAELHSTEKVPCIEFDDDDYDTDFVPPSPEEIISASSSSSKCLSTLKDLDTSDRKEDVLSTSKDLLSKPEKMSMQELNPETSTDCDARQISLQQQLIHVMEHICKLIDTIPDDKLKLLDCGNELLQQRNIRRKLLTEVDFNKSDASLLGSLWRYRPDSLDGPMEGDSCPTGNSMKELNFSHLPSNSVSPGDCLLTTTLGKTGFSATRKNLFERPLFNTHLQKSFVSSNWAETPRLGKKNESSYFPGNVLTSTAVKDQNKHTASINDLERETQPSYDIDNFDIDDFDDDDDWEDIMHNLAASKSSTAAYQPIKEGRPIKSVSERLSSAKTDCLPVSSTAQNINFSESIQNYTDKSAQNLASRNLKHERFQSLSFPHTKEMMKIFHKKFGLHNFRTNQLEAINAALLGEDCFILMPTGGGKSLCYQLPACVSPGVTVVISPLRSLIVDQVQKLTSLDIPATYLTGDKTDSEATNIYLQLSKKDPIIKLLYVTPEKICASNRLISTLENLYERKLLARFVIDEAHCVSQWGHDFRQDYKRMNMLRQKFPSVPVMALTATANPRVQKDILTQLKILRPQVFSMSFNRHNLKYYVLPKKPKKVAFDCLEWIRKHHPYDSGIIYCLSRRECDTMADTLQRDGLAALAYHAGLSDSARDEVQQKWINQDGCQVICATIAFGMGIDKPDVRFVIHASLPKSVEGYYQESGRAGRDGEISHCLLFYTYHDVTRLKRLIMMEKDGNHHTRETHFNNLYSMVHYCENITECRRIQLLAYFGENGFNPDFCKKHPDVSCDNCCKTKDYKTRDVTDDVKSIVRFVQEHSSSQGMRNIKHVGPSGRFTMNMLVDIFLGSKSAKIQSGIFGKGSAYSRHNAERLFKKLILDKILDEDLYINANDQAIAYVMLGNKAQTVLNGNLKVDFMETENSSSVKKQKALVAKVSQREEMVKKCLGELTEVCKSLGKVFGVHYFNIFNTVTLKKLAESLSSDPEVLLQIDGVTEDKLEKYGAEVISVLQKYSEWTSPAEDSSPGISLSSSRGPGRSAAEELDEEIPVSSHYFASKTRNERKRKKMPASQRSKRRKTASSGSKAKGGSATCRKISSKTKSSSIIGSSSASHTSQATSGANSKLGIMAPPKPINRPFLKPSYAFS
# Procedure, shortened: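 50 nM BLM preincubated 15 min at room temperature with compound in pH 8.0 Tris buffer containing 2.5 ug/ml poly(dI-dC); started with 200 nM TAMRA/BHQ-2 forked duplex and 2 mM ATP (final). Unwinding read as TAMRA fluorescence increase, two reads 2 h apart.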
# [9] = Quantitative high throughput screen for delayed death inhibitors of the malarial parasite plastid, 96 hour incubation (AID 488745); further: nearly all actives have a fitted effect of over 70% in size; further: potency means the concentration at half of the fitted maximal effect
# Procedure, shortened: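 Growth of reporter-bearing P. falciparum in red cells is measured after 96 h with compound, covering two erythrocytic cycles. Luminescence from the integrated luciferase serves as the growth signal.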
# [10] = Quantitative high throughput screen for delayed death inhibitors of the malarial parasite plastid, 48 hour incubation (AID 488752); further: nearly all actives have a fitted effect of over 65% in size; further: potency means the concentration at half of the fitted maximal effect
# Procedure, shortened: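 One parasite generation (48 h, 37 C, 5% CO2) of luciferase-reporter P. falciparum in erythrocytes is run with test compound; decreased luminescence indicates inhibited growth.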
# [11] = target: Ubiquitin carboxyl-terminal hydrolase 1 (Homo sapiens) (UniProt O94782); experiment: Inhibitors of USP1/UAF1: Pilot qHTS (AID 504865); further: nearly all actives have a fitted effect of over 35% in size; further: potency means the concentration at half of the fitted maximal effect
# Ubiquitin carboxyl-terminal hydrolase 1 (Homo sapiens), sequence (O94782 whole entry, looked up): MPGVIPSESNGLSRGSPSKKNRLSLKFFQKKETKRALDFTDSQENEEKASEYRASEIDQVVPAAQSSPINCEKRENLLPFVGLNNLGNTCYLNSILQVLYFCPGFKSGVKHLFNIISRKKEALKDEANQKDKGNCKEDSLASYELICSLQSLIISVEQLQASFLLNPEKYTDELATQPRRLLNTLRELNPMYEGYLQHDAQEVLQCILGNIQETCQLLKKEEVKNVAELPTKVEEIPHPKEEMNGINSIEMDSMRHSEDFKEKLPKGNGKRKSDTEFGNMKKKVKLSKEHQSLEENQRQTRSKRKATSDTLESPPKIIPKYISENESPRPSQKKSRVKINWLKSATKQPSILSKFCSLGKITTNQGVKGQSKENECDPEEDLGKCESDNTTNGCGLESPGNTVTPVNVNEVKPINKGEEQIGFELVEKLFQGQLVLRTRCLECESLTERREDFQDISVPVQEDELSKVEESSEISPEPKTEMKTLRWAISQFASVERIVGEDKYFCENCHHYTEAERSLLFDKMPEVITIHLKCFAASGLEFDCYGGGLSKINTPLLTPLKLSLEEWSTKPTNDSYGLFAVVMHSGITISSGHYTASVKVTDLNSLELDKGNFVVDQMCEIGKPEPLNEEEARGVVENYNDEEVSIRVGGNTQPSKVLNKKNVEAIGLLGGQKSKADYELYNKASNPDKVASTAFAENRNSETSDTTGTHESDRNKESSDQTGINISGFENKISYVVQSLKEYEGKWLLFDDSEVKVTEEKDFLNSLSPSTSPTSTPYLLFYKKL
# Procedure, shortened: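 In 50mM HEPES pH 7.8 containing 0.5mM EDTA, 1mM TCEP, 0.1 mg/ml BSA and 0.01% Tween-20, 1nM USP1/UAF1 is exposed to compound for 15 min, then Ub-Rho (150nM final) is added and fluorescence is read over time.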
# [12] = target: Luciferin 4-monooxygenase (Photinus pyralis) (UniProt P08659); experiment: Biochemical firefly luciferase enzyme assay for NPC (AID 624030);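 further: purified P. pyralis luciferase at 10 nM with luciferin and ATP substrate; nearly all actives have a fitted effect of over 70% in size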
# Luciferin 4-monooxygenase (Photinus pyralis), sequence (P08659 whole entry, looked up): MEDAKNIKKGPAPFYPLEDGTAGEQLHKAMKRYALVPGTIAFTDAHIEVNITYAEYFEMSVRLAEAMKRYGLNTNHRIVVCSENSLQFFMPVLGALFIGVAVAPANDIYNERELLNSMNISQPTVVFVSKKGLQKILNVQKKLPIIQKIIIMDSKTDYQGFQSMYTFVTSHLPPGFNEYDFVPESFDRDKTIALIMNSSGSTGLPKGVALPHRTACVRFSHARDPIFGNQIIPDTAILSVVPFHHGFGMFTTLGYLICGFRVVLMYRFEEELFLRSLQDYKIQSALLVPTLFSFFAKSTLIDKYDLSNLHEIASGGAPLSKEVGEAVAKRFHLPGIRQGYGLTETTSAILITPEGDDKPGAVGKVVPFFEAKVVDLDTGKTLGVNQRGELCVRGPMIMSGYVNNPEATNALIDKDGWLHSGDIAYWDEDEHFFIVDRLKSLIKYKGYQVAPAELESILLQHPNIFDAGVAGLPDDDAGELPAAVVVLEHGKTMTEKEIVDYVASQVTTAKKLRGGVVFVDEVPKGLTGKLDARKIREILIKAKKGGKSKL
# Procedure, shortened: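 Purified P. pyralis luciferase at 10 nM in 50 mM Tris Acetate (final), luminescence read within 5 minutes of enzyme addition to compounds. Activity normalised to PTC124 versus DMSO; concentration-response curves classed by r2, magnitude and activity.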
# [13] = qHTS for differential inhibitors of proliferation of Plasmodium falciparum line 7G8 (AID 1815);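 further: parasite growth measured after three days of incubation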; further: potency means the concentration at half of the fitted maximal effect
# [14] = target: Voltage-gated inwardly rectifying potassium channel KCNH2 (Homo sapiens) (UniProt Q12809); experiment: qHTS Assay for Small Molecule Inhibitors of the Human hERG Channel Activity (AID 588834);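 further: lower thallium flux fluorescence means stronger hERG block; nearly all actives have a fitted effect of over 50% in size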; further: potency means the concentration at half of the fitted maximal effect
# Voltage-gated inwardly rectifying potassium channel KCNH2 (Homo sapiens), sequence (Q12809 whole entry, looked up): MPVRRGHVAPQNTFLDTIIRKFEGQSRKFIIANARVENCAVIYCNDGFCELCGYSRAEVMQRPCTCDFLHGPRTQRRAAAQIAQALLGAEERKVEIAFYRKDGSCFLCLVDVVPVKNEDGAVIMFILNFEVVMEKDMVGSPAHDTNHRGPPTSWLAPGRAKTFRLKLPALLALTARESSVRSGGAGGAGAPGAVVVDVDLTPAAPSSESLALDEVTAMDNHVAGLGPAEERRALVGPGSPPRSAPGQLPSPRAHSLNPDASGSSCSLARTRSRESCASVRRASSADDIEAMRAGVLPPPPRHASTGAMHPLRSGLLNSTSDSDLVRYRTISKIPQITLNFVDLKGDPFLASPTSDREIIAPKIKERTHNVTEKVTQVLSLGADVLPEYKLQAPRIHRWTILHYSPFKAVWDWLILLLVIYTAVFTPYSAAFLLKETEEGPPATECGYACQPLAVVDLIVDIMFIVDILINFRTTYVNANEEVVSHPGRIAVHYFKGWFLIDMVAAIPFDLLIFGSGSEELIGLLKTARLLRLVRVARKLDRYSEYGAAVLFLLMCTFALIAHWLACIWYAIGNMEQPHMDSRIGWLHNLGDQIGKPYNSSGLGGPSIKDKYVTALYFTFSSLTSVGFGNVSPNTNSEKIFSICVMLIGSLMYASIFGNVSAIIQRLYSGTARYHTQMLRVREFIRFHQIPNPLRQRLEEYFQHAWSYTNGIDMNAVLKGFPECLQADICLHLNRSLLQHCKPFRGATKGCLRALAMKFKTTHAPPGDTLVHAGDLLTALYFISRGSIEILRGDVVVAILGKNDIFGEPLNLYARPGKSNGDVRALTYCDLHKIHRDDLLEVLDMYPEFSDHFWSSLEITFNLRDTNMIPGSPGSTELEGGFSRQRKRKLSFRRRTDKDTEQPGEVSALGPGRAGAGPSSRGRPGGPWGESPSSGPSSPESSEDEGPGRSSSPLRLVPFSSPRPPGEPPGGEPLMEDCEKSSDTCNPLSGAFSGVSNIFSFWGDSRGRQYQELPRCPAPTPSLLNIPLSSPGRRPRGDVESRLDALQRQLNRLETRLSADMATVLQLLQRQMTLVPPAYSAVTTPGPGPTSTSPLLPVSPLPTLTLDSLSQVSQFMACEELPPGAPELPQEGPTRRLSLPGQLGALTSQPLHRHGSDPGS
# Procedure, shortened: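 hERG-BacMam U2OS, 2000 cells/well; 0.7X FluxOR loading 1 hr RT dark; cpd ~10 min 37 °C; stim buffer; FDSS fluorescence 2 min @ 1 s; AC50 Hill fit.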
# [15] = qHTS profiling for inhibitors of Plasmodium falciparum proliferation (AID 504749); further: nearly all actives have a fitted effect of over 60% in size; details: P. falciparum in erythrocytes, SYBR Green DNA, 72 h, at 28.7 µM (top of the series)
# Procedure, shortened: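 Readout was DNA-dye fluorescence from lysed cultures, ex 485/em 535 nm. Parasitized red cells had grown 72 h with compound; data scaled between 0.29 uM artemisinin and DMSO wells and corrected using vehicle-only plates.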
# [16] = AP1 Signaling Pathway (AID 357; active means well fitted curve in either direction with a large enough effect, not every such curve was filed as active)
# Procedure, shortened: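 AP-1-bla ME-180 cells with beta-lactamase reporter under AP-1 response element, stimulated with EC50 EGF; compounds titrated, 5 hours at 37 degrees Celsius. CCF4 read at 460/530 nm ratio; positive and negative modulators judged by AC50.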
# [17] = Stat Signaling Pathway (AID 446; active means well fitted curve in either direction with a large enough effect, not every such curve was filed as active;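 further: ME-180 cervical cancer cells given 40 pM IL-6 alongside compound; SIE-controlled beta-lactamase reporter measured as 460/530 nm FRET emission ratio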)
# Procedure, shortened: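 Screening format detects activators and inhibitors alike: ME-180 SIE-bla cells stimulated at 40 pM IL-6 for 5 hrs with compound, then dual-emission beta-lactamase read at 405 nm excitation.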
# [18] = target: Glucocorticoid receptor (Homo sapiens) (UniProt P04150); experiment: GR-GFP Redistribution (AID 450;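 active means compounds whose dose series gives a full or clear partial fitted curve of increased nuclear translocation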; further: potency means the concentration at half of the fitted maximal effect); details: U2OS GR-GFP nuclear translocation, laser cytometry, 2 h
# [19] = target: Guanine nucleotide-binding protein G(i) subunit alpha-1 (Homo sapiens) (UniProt P63096); experiment: qHTS Assay for Inhibitors of RGS12 GoLoco Motif Activity (Green Fluorophore) (AID 879);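 further: negative values mean loss of peptide binding seen as reduced polarization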
# Guanine nucleotide-binding protein G(i) subunit alpha-1 (Homo sapiens), sequence (P63096 whole entry, looked up): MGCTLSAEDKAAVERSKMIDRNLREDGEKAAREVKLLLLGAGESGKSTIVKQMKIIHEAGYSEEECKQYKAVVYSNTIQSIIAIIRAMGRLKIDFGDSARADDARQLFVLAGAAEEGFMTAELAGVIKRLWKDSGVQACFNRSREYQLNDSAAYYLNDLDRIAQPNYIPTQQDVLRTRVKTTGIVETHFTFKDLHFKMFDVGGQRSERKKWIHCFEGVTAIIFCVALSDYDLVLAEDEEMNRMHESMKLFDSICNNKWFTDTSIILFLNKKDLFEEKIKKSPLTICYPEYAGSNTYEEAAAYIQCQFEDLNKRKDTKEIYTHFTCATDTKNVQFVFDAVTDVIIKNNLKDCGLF
# Procedure, shortened: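 Fluorescence polarization assay: 50 nM Gαi1 with 10 nM FITC-labeled RGS12 GoLoco peptide in 10 mM Tris pH 7.5, 150 mM NaCl, 0.1 mM GDP, 0.05% NP40, 10 min at room temperature with compound.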
# [20] = target: Pyruvate kinase (Leishmania mexicana) (UniProt Q27686); experiment: qHTS Validation Assay for Inhibitors of Leishmania Mexicana Pyruvate Kinase (AID 945)
# Pyruvate kinase (Leishmania mexicana), sequence (Q27686 2-499 E452W): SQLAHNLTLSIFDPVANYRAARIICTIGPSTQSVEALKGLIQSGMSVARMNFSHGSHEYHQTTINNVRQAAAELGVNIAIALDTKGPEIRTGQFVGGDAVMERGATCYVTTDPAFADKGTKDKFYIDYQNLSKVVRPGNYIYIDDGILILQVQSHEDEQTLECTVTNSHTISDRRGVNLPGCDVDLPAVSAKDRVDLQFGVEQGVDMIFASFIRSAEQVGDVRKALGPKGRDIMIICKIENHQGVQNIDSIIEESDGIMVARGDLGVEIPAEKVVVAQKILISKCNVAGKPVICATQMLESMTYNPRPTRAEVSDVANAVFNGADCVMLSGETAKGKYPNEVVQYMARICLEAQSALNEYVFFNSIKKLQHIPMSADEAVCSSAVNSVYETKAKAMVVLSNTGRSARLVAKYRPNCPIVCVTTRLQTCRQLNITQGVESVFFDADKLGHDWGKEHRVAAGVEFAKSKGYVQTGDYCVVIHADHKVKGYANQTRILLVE
# Procedure, shortened: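 An endpoint luciferase assay: 0.2 nM LmPYK E451W turns over 0.5 mM PEP with 0.1 mM ADP for 1 h at room temperature, pH 7.2, before PKLight addition. Values are normalized to DMSO-only wells.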
structure (smiles),measurement,setting,value
C[C@H]1C2Cc3ccc(O)cc3[C@]1(C)CCN2CC1CC1,Potency,[1],11.2 µM (active)
same,Potency,[2],inactive
same,Potency,[3],inactive
same,Potency,[4],7.94 µM (active)
same,Potency,[5],2.82 µM (active)
same,Potency,[6],inactive
same,outcome,[7],inactive
same,outcome,[8],inactive
same,Potency,[9],inactive
same,Potency,[10],inactive
same,Potency,[11],inactive
same,Potency,[12],inactive
COC(=O)C(N)CCCN=C(N)N[N+](=O)[O-] (configuration not stated),Potency,[13],inactive
same,Potency,[1],inactive
same,Potency,[2],inactive
same,Potency,[3],inactive
same,Potency,[4],inactive
same,Potency,[5],inactive
same,Potency,[6],inactive
same,outcome,[7],inactive
same,Potency,[9],inactive
same,Potency,[10],inactive
CC12CCC3C(CCC4=C(O)C(=O)CCC43C)C1CCC2=O (configuration not stated),Potency,[1],inactive
same,Potency,[2],inactive
same,Potency,[3],inactive
same,Potency,[4],inactive
same,outcome,[7],inactive
same,outcome,[8],inactive
same,Potency,[9],inactive
same,Potency,[10],inactive
same,Potency,[11],inactive
same,Potency,[14],inactive
same,Potency,[12],inactive
CC(C)(O)C1C2OC(=O)C1[C@]1(O)C[C@H]3O[C@]34C(=O)O[C@H]2[C@]14C (some centres not stated) (tested in a mixture with another compound),Potency,[13],inactive
same,Potency,[1],inactive
same,Potency,[2],inactive
same,Potency,[3],inactive
same,Potency,[4],inactive
same,Potency,[5],inactive
same,Potency,[6],inactive
same,Potency,[9],inactive
same,Potency,[10],inactive
same,Potency,[11],inactive
same,Potency,[12],inactive
same,"activity, negative = inhibition",[15]; parasite line A,14%
same,"activity, negative = inhibition",[15]; parasite line B,-0.69%
CN1CCC23CCCC[C@H]2C1Cc1ccc(O)cc13 (some centres not stated),Potency,[13],6.31 µM (active)
same,Potency,[2],inactive
same,Potency,[3],inactive
same,Potency,[4],5.01 µM (active)
same,Potency,[5],1.58 µM (active)
same,Potency,[6],inactive
same,outcome,[7],inactive
same,Potency,[9],inactive
same,Potency,[10],inactive
CCN(CC)C(=O)N[C@@H]1C[C@@H]2c3cccc4[nH]cc(c34)C[C@H]2N(C)C1,Potency,[13],5.62 µM (active)
same,Potency,[1],6.31 µM (active)
same,Potency,[2],0.398 µM (active)
same,Potency,[5],0.891 µM (active)
same,Potency,[6],0.891 µM (active)
same,Potency,[9],1.17 µM (active)
same,Potency,[11],inactive
same,Potency,[12],inactive
CCN1C[C@]2(C)CC[C@H](O)[C@@]34[C@@H]5C[C@@H]6[C@@H](OC)C[C@@](O)(C5[C@H]6O)[C@@H](C[C@@H]23)[C@@H]14,Potency,[13],inactive
same,Potency,[2],inactive
same,Potency,[3],inactive
same,Potency,[4],inactive
same,Potency,[6],inactive
same,outcome,[7],inactive
same,Potency,[9],inactive
same,Potency,[14],inactive
CCC(CO)NC(=O)[C@@H]1C=C2c3cccc4[nH]cc(c34)C[C@H]2N(C)C1 (some centres not stated),Potency,[13],10 µM (active)
same,Potency,[2],14.1 µM (active)
same,Potency,[5],12.6 µM (active)
same,Potency,[6],10 µM (active)
same,Potency,[10],inactive
same,Potency,[14],inactive
CCCN1CCCC(c2cccc(O)c2)C1 (configuration not stated),Potency,[13],8.91 µM (active)
same,Potency,[1],12.6 µM (active)
same,Potency,[2],inactive
same,Potency,[3],inactive
same,Potency,[5],8.91 µM (active)
same,Potency,[6],inactive
same,outcome,[7],inactive
same,outcome,[8],inactive
same,Potency,[9],inactive
same,Potency,[10],inactive
COc1ccc2c3c1O[C@H]1C(=O)CC[C@@]4(O)C(C2)N(CC2CC2)CCC314 (some centres not stated),Potency,[2],inactive
same,Potency,[3],inactive
same,Potency,[5],11.2 µM (active)
same,Potency,[6],inactive
same,outcome,[7],inactive
same,Potency,[9],inactive
same,Potency,[10],inactive
C[C@]12CC[C@H]3[C@@H](CCC4C[C@H](O)CC[C@@]43C)[C@@H]1CC[C@@H]2O (some centres not stated),Potency,[13],inactive
same,Potency,[1],inactive
same,Potency,[2],inactive
same,Potency,[3],inactive
same,Potency,[4],inactive
same,Potency,[5],inactive
same,Potency,[6],inactive
same,outcome,[7],inactive
same,outcome,[8],inactive
same,Potency,[9],inactive
same,Potency,[10],inactive
same,Potency,[14],inactive
COc1cc(C=C(C#N)C#N)cc(O)c1O,outcome,[16],inactive
same,outcome,[17],inactive
same,Potency,[18],> 46 µM
same,outcome,[19],inactive
same,Potency,[20],inactive
same,Potency,[1],12.6 µM (active)
same,Potency,[5],10 µM (active)
same,Potency,[9],inactive
NCC#Cc1ccccc1,outcome,[16],inactive
same,outcome,[17],inactive
same,Potency,[18],> 46 µM
same,outcome,[19],inactive
same,Potency,[20],inactive
same,Potency,[1],inactive
same,Potency,[2],inactive
same,Potency,[3],inactive
same,Potency,[4],inactive
same,Potency,[5],12.6 µM (active)
same,Potency,[6],inactive
same,Potency,[9],inactive
same,Potency,[10],inactive
same,Potency,[14],inactive
CCNC(=O)[C@H]1O[C@@H](n2cnc3c(N)ncnc32)[C@H](O)[C@H]1O,Potency,[13],inactive
same,Potency,[1],inactive
same,Potency,[2],inactive
same,Potency,[3],inactive
same,Potency,[4],inactive
same,Potency,[5],inactive
same,Potency,[6],inactive
same,outcome,[7],inactive
same,Potency,[9],inactive
same,Potency,[10],inactive
same,Potency,[14],inactive
CN1C[C@@H](CS(=O)(=O)N(C)C)C[C@@H]2c3cccc4c3c(cn4C)C[C@H]21,Potency,[2],3.98 µM (active)
same,Potency,[5],3.55 µM (active)
same,outcome,[8],inactive
same,Potency,[14],inactive
CC[C@@H](CO)NC(=O)[C@H]1C=C2c3cccc4c3c(cn4C)C[C@H]2N(C)C1,Potency,[11],35.5 µM (active)
same,Potency,[14],inactive
CCCCN1C2CCC1CC(OC(c1ccc(F)cc1)c1ccc(F)cc1)C2 (configuration not stated),outcome,[19],inactive
same,Potency,[20],inactive
same,Potency,[13],2 µM (active)
same,Potency,[1],1.58 µM (active)
same,Potency,[2],0.891 µM (active)
same,Potency,[3],2.24 µM (active)
same,Potency,[4],3.98 µM (active)
same,Potency,[5],0.631 µM (active)
same,Potency,[6],1 µM (active)
same,Potency,[9],1.85 µM (active)
same,Potency,[10],7.38 µM (active)
same,Potency,[14],0.0891 µM (active)
